# Compounds with a hit are over-represented: about 7.5% of the library has one in this group of screens.
# ELG1 genotoxic: inducers of genotoxicity in HEK293T ELG1-luciferase cells; HEK293T ELG1-luciferase reporter, luminescence, 16 h; Potency, µM (series often up to 46 µM), for inactives: top-dose activity change, positive = activation, actives largely listed as activators; actives 1.3% (n = 330,000); AID 504466; further: % of control where 0% means no effect; nearly all actives have a fitted effect of over 60% in size
#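 16 hr compound incubation (37 °C, 5% CO2) of HEK293T cells carrying luciferase-tagged ELG1; luciferase then measured by ONE-Glo luminescence after 30 min at RT.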
# Rab9 promoter act: activators of Rab9 promoter; Huh7 Rab9 promoter-luciferase reporter, luminescence, 24 h; Potency, µM (top dose mostly 9.22 µM), for inactives: at the highest dose activation, negative = inhibition, actives largely listed as activators; actives 2.8% (n = 320,000); further: % of control where 0% means no effect; nearly all actives have a fitted effect of over 60% in size
#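 Huh7 cells stably carrying a Rab9 promoter-luciferase reporter, 1500 cells per well in OP-MEM I with 10% FBS, treated with compound 24 hours at 37C. Luciferase activity read by luminescence after 10 minutes with Amplite reagent.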
# KinaseGlo FLuc: Kinase-Glo luciferase inhibition (counter-screen). Kinase-Glo luciferase, ATP luminescence, 8 min. actives 0.28% (n = 200,000). Potency, µM (titrated, usually from 38.3 µM), for the others: at the top dose activity change, negative = inhibition, hits mostly inhibitors. AID 1379; further: on the % scale 0 is the no-effect control and ±100 the full control effect; nearly all actives have a fitted effect of over 60% in size
#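 Light output from Kinase-Glo luciferase with luciferin and 10 uM ATP in 50 mM imidazole pH 7.2, KCl, MgCl2, Tween 20, BSA; compound pin-delivered, 8-min ambient incubation, then luminescence read.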
# NPC1 promoter act: activates the NPC1 promoter; actives 2.4% (n = 320,000); AID 485313; Huh7 NPC1 promoter luciferase reporter, 24 h; Potency, µM (highest dose often 9.22 µM), inactives show at the top dose activation, hits mostly activators; further: % of control where 0% means no effect; nearly all actives have a fitted effect of over 60% in size
#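 Stably transfected Huh7 (NPC1 promoter→luciferase), 1500 cells/well in Opti-MEM + 10% FBS, 2 h settle, then compound 24 h at 37 °C. Luminescence after 10 min with Amplite reagent.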
# SMN2 splice up: increases expression of the SMN2 splice variant. HEK293 SMN2-luciferase splicing reporter, luminescence, 30-36 h. Potency, µM (highest dose often 46.1 µM), for the others: at the highest dose activity change, positive = activation, hits mostly activators. actives 2.8% (n = 210,000). AID 1458; further: % of control where 0% means no effect; nearly all actives have a fitted effect of over 55% in size
#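 HEK293 cells carry an SMN2 […]–luciferase reporter in which exon 7 inclusion puts luciferase in frame. Cells were plated 10-12 h before compound addition, then incubated 30-36 h at 37C. ONE-Glo luminescence was read; sodium butyrate at 4.5 mM final served as control.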
# FLuc counter: firefly luciferase modulation, counter-screen for miR-21 project; Potency, µM (series often up to 57.5 µM), for the others: top-dose activity change, negative = inhibition, hits mostly inhibitors; actives 6.9% (n = 360,000); purified FLuc, Km substrates, luminescence inhibition; P08659;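 further: plate controls were vehicle for no effect and reference inhibitor for full effect; nearly all actives have a fitted effect of over 55% in size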
# Target sequence (P08659 whole entry, looked up): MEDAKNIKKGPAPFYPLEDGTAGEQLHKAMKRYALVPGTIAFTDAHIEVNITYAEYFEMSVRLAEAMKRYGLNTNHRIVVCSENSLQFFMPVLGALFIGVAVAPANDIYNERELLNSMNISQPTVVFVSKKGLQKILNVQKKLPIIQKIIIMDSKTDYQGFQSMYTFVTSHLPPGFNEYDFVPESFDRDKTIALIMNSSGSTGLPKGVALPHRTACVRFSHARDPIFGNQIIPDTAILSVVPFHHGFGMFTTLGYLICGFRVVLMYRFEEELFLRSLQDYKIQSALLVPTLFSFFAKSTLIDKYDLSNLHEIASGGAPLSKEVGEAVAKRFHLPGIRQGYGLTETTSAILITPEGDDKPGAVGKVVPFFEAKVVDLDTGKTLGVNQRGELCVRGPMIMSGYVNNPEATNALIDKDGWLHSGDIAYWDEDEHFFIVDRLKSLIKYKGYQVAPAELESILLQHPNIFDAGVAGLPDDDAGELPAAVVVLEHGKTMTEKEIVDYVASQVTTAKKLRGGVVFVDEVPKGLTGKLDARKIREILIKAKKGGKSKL
#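 Purified P. pyralis luciferase (10nM final) with 10uM D-luciferin and 10uM ATP (Km levels) in 50mM Tris acetate pH 7.5, 10mM Mg acetate, 0.01% Tween-20, 0.05% BSA; qHTS 6-point titration, ~60 µM downward; luminescence read.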
# An asterisk follows results filed as active; u = inconclusive; x = no result given. The call rests on the fitted dose curve; in most records, active means well fitted curve in the direction sought with a large enough effect; inconclusive means small, poorly fitted or top-dose-only effect, or another doubt; inactive means no such curve, though single readings can be large; an effect the other way counts as inactive or inconclusive. Potency means the concentration at half of the fitted maximal effect.
SMILES,ELG1 genotoxic,Rab9 promoter act,KinaseGlo FLuc,NPC1 promoter act,SMN2 splice up,FLuc counter
Cc1ccc(-n2nc3c(N4CCC(C(=O)N5CCCCC5)CC4)nnc(C)c3c2C)cc1,x,x,x,x,x,-8%
O=C(NC(=S)NCc1cccnc1)c1cc2ccccc2o1,-8%,12%,4%,0%,9%,u
Cn1c(=O)cc(OCCCC(=O)Nc2ccc(F)cc2)c2ccccc21,x,x,x,x,13%,0%
CC(=O)c1ccc(OCc2cc(C(=O)N3CC4C[C@@H]5CC3C[C@H](C4)C5)no2)cc1,u,3.2µM*,x,2.5µM*,x,9.5µM*
Cc1cccc(C)c1OCc1cc(C(=O)NCc2ccc(Cl)s2)no1,-2%,0%,x,-6%,x,-2%
Cc1cc2oc(=O)c(CC(=O)NCCCO)c(C)c2c2occ(C(C)(C)C)c12,-1%,0%,x,16%,x,11µM*
Cc1ccc2c(c1)N=C(c1ccc(Cl)cc1)CO2,u,2.5µM*,u,3.5µM*,22µM*,1.7µM*
Cc1nnsc1C(=O)NNC(=O)c1ccc(C(F)(F)F)cc1,5%,9%,x,9%,x,17µM*
CN(C)Cc1nc(-c2cn(C)c3ccccc23)no1,x,x,x,x,-13%,x
CCOC(=O)c1ccc2c(c1)N(Cc1ccc(F)cc1Cl)C(=O)c1ccccc1S2,x,x,x,x,x,5%
Cn1cccc1C(=O)NNC(=O)COc1ccccc1Cl,13%,25%,x,17%,x,15µM*
COc1ccc(C(=O)NCC(c2cccnc2)N2CCc3ccccc3C2)cc1 (stereo not drawn),x,x,x,x,x,-1%
Cc1ccccc1-c1nc2scc(CCNC(=O)c3ccco3)n2n1,x,x,x,x,x,-7%
Cc1ccc2nc(-c3ccc(N4CCOCC4)cc3)c(Nc3ccccc3C)n2c1,x,x,x,x,u,1.9µM*
CC1(C)CNC(=O)c2sc(N3CCCCC3)nc2C1,u,22%,-3%,13%,23%,15µM*
Cc1nc2ccccn2c1C(=O)Nc1ccc(Cl)cc1,u,u,1%,u,88%,24µM*
C=CCSc1nc(N)c2c(C)c(C)sc2n1,u,24%,-2%,18%,-5%,12µM*
Cc1ccc(NC(=O)c2ncoc2-c2ccco2)cc1Cl,x,x,x,x,x,11µM*
CNCC(=O)N(CC(C)C)c1c(N)n(CC(C)C)c(=O)[nH]c1=O,3%,6%,1%,-1%,11%,-4%
COc1cc(/C=N/Nc2nc3ccccc3[nH]2)cc(Br)c1OCC(=O)N(C)C,-10%,-4%,-1%,-7%,-23%,24µM*
COc1ccc(NC(=O)CCN2C(=O)c3ccccc3C2=O)cc1,0%,4%,x,-5%,x,4%
Cc1ccc(-c2nnc(N)s2)cc1,u,23%,-6%,25%,u,13µM*
CC[n+]1cccc(-c2nc3ccccc3s2)c1,4%,-1%,1%,1%,-20%,27µM*
Cc1cccc(-n2c(C)c(C)c3c(N)ncnc32)c1,0%,14%,x,-4%,x,-3%
COc1ccccc1C(=O)Nc1nnc(SCc2cc(=O)c3cc(Cl)ccc3[nH]2)s1,x,x,x,x,x,-8%
SMILES,ELG1 genotoxic,Rab9 promoter act,KinaseGlo FLuc,NPC1 promoter act,SMN2 splice up,FLuc counter
O=C1C[C@H]2[C@H](CO)[C@@H](OC(=O)c3ccc(-c4ccccc4)cc3)C[C@H]2O1,16%,u,x,u,x,5.4µM*
CN(Cc1cccs1)C(=O)c1cccc(S(=O)(=O)N2CCCCCC2)c1,0%,2%,x,-1%,x,x
CCOc1ccc(-c2cc(CCCC(=O)NCCc3ccccc3)no2)cc1,u,-2%,-1%,10%,-30%,u
COc1ccc(Cn2cc(C(=O)c3ccc(C)c(C)c3)c(=O)c3ccccc32)cc1,x,x,x,x,-34%,-15%
Cc1ccc(OCC(=O)N(Cc2ccc(N(C)C)cc2)CC2CCCO2)cc1C (stereo not drawn),x,x,x,x,3%,4%
CC(=O)Nc1ccc(N/C=C/C(=O)c2ccccc2)cc1,u,2.8µM*,x,1.6µM*,x,4.8µM*
CC(C)c1cc(/C=C(\C#N)C(=O)NCCCc2ccccc2)cc(C(C)C)c1O,x,x,x,x,-58%,x
Cc1ccc(-n2c(C)cc(C(=O)CSc3nncs3)c2C)cc1,u,0.5µM*,-10%,1µM*,12%,3µM*
CCN(CC)C(=O)Oc1ccc2c(=O)c(-c3ccccc3)coc2c1,u,3.5µM*,-13%,1.6µM*,u,6µM*
Cn1c(-c2nonc2N)nc2ccccc21,-5%,-2%,x,0%,x,3%
COc1ccc(NC(=O)c2oc3ccccc3c2NC(=O)Cc2coc3cc(C)ccc23)cc1,x,x,x,x,0%,-11%
O=C(N/N=C/c1ccccc1F)c1csc2c1CCCC2,u,1.3µM*,-5%,1.1µM*,8.9µM*,2.7µM*
O=C(N/N=C/c1cc2c(cc1[N+](=O)[O-])OCO2)c1ccc2c(c1)OCO2,0%,5%,x,3%,x,u
O=C(NC1CCCCC1)C(=S)N1CCCC1,0%,-3%,-1%,-3%,-13%,-1%
FC(F)Sc1ccc(NC(=S)NCC2CCCCC2)cc1,u,8%,-2%,8%,25%,24µM*
Nc1nc(-c2ccccn2)nc(N)c1Cc1c(F)cccc1Cl,20%,-23%,-2%,-42%,-42%,27µM*
O=C(NC1CCCCC1)c1cccnc1Sc1ccccc1,1%,0%,x,-3%,x,3%
